Reference: ChEMBL document CHEMBL2218924, “A broad activity screen in support of a chemogenomic map for kinase signalling research and drug discovery” (Biochem J, 2013)

Legend:
[1] = target: Serine/threonine-protein kinase WNK2 (Homo sapiens) (UniProt Q9Y3S1); conditions: at 10 µM
[2] = target: Serine/threonine-protein kinase WNK3 (Homo sapiens) (UniProt Q9BYP7); conditions: at 1 µM
[3] = target: Serine/threonine-protein kinase WNK3 (Homo sapiens) (UniProt Q9BYP7); conditions: at 10 µM
[4] = target: Tyrosine-protein kinase Yes (Homo sapiens) (UniProt P07947); conditions: at 1 µM
[5] = target: Tyrosine-protein kinase Yes (Homo sapiens) (UniProt P07947); conditions: at 10 µM
[6] = target: T1, Tyrosine-protein kinase ZAP-70 (Homo sapiens) (UniProt P43403); conditions: at 1 µM
T1 sequence (whole entry): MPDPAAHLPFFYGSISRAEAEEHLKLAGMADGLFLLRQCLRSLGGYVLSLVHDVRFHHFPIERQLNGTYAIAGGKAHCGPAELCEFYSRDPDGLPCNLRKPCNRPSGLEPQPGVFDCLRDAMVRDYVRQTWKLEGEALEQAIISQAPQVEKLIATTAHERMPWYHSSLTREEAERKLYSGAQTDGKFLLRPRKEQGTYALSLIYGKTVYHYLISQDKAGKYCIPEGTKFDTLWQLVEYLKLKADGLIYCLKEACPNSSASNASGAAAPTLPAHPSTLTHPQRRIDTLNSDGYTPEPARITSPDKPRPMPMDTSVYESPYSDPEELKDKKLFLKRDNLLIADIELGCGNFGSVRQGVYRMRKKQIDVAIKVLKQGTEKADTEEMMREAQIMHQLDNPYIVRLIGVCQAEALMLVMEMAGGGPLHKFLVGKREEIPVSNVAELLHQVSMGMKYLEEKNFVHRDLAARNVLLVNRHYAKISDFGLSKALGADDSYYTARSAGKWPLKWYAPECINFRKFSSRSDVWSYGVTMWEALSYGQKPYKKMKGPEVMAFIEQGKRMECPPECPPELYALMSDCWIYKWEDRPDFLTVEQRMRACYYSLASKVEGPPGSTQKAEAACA

[7] = target: Death-associated protein kinase 3 (Homo sapiens) (UniProt O43293); conditions: at 10 µM
[8] = target: RAF proto-oncogene serine/threonine-protein kinase (Homo sapiens) (UniProt P04049); conditions: at 1 µM
[9] = target: RAF proto-oncogene serine/threonine-protein kinase (Homo sapiens) (UniProt P04049); conditions: at 10 µM
[10] = target: Mast/stem cell growth factor receptor Kit (Homo sapiens) (UniProt P10721); conditions: at 1 µM
[11] = target: Mast/stem cell growth factor receptor Kit (Homo sapiens) (UniProt P10721); conditions: at 10 µM
[12] = target: Proto-oncogene tyrosine-protein kinase Src (Homo sapiens) (UniProt P12931); conditions: at 1 µM
[13] = target: Proto-oncogene tyrosine-protein kinase Src (Homo sapiens) (UniProt P12931); conditions: at 10 µM
[14] = target: Serine/threonine-protein kinase mTOR (Homo sapiens) (UniProt P42345); conditions: at 1 µM
[15] = target: Serine/threonine-protein kinase mTOR (Homo sapiens) (UniProt P42345); conditions: at 10 µM
[16] = target: Serine/threonine-protein kinase mTOR (Homo sapiens) (UniProt P42345); conditions: at 1 µM; remark: listed apart in the source
[17] = target: Serine/threonine-protein kinase mTOR (Homo sapiens) (UniProt P42345); conditions: at 10 µM; remark: listed apart in the source
[18] = target: Death-associated protein kinase 3 (Homo sapiens) (UniProt O43293); conditions: at 1 µM

Sequence of RAF proto-oncogene serine/threonine-protein kinase (Homo sapiens) (P04049 whole entry): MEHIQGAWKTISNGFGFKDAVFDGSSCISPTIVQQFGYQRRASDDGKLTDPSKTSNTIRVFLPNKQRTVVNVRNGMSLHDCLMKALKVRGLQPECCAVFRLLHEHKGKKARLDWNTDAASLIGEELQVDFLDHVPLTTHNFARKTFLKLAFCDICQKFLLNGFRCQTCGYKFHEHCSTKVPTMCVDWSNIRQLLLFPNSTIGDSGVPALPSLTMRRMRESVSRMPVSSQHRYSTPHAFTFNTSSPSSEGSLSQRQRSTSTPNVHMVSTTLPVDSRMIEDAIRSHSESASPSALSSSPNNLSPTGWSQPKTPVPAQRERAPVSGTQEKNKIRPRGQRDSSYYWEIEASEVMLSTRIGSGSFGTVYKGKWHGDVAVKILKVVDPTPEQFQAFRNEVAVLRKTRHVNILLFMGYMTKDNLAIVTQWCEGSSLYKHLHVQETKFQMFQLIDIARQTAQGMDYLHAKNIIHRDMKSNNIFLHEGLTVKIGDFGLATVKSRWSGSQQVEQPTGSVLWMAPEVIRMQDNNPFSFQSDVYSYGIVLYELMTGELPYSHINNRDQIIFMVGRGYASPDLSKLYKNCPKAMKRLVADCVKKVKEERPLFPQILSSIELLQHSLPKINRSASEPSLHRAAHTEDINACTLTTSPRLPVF
Sequence of Serine/threonine-protein kinase WNK2 (Homo sapiens) (Q9Y3S1 whole entry): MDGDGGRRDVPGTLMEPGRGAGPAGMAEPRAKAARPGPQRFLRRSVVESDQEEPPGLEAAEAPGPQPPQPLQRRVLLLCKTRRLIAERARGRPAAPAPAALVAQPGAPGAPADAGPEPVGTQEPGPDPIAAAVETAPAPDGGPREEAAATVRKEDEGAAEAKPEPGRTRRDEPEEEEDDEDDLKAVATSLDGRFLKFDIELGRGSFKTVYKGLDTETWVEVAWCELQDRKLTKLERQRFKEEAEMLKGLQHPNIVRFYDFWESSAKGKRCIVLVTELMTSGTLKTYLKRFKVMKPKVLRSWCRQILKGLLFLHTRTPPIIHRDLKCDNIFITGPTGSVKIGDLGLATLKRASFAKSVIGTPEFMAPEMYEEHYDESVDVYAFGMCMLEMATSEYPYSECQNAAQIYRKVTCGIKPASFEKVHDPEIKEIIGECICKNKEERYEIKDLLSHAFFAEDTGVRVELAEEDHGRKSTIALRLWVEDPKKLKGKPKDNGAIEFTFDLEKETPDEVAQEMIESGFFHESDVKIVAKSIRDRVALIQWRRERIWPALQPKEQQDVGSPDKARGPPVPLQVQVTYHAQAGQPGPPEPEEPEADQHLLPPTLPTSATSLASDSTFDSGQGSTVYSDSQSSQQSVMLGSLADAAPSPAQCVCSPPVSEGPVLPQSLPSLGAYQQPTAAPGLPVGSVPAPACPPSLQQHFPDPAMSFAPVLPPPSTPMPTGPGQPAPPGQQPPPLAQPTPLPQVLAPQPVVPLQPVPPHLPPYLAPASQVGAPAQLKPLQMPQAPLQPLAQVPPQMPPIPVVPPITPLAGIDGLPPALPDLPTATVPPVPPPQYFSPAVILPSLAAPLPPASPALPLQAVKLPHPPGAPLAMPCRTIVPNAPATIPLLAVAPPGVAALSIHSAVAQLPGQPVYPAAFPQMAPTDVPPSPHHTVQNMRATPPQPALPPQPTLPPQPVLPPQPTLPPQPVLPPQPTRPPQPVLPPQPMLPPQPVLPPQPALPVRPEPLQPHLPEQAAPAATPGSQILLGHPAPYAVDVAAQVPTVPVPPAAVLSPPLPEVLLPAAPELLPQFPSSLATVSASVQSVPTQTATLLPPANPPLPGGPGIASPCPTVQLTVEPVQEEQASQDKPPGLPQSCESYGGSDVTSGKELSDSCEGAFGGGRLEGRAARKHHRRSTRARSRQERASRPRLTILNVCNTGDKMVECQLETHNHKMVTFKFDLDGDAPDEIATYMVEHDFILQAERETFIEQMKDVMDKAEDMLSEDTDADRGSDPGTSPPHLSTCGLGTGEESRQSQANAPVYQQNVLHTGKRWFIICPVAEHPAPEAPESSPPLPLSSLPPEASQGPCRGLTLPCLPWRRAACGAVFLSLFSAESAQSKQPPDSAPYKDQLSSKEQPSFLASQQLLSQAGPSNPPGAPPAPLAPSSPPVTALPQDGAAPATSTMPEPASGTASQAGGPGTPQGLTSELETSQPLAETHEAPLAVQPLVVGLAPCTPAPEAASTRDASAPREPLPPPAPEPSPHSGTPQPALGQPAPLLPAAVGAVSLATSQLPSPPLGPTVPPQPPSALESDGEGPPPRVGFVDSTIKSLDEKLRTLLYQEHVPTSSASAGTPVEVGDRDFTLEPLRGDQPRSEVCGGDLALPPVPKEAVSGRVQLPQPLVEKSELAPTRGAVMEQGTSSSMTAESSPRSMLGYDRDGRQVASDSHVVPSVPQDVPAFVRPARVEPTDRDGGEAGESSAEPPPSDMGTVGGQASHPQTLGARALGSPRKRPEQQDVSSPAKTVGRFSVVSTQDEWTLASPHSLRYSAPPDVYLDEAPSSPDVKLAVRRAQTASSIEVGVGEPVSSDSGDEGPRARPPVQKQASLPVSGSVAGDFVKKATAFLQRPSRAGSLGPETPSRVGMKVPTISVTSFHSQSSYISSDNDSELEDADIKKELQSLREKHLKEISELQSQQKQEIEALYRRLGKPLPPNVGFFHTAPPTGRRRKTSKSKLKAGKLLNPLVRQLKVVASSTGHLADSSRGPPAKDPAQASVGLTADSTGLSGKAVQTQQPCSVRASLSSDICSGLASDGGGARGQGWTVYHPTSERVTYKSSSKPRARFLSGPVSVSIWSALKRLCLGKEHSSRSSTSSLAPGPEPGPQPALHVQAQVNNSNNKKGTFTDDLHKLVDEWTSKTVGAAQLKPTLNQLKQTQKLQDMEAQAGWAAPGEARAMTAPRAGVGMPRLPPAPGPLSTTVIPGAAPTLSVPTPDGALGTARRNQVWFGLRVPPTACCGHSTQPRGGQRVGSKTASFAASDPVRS
Sequence of Proto-oncogene tyrosine-protein kinase Src (Homo sapiens) (P12931 2-536 limits assumed): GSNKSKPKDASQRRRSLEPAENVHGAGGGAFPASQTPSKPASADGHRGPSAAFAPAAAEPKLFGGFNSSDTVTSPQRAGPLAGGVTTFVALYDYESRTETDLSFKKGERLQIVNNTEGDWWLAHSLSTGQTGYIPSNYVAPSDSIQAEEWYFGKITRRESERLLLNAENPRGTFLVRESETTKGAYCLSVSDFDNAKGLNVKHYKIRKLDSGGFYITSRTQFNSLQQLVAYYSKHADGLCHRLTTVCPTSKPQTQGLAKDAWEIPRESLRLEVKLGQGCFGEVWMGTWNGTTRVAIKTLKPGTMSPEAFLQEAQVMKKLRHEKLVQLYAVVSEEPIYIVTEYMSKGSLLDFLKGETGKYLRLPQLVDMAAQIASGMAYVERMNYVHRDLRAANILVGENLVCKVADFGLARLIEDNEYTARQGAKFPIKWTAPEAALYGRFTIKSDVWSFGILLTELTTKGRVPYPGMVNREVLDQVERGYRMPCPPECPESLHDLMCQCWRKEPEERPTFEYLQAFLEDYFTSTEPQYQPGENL
Sequence of Death-associated protein kinase 3 (Homo sapiens) (O43293 whole entry, looked up): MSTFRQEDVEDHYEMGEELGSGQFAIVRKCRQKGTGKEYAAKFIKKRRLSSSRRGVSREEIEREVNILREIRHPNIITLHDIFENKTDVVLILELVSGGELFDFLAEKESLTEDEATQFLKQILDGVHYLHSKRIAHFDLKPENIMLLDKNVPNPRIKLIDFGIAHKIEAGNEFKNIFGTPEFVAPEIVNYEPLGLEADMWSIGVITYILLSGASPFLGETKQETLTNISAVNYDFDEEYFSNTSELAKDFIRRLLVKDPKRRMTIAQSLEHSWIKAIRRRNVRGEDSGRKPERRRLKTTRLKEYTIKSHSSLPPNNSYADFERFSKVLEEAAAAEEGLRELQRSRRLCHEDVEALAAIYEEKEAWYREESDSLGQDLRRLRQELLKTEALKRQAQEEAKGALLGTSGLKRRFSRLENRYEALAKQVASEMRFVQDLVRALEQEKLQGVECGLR
Sequence of Tyrosine-protein kinase Yes (Homo sapiens) (P07947 2-543 limits assumed): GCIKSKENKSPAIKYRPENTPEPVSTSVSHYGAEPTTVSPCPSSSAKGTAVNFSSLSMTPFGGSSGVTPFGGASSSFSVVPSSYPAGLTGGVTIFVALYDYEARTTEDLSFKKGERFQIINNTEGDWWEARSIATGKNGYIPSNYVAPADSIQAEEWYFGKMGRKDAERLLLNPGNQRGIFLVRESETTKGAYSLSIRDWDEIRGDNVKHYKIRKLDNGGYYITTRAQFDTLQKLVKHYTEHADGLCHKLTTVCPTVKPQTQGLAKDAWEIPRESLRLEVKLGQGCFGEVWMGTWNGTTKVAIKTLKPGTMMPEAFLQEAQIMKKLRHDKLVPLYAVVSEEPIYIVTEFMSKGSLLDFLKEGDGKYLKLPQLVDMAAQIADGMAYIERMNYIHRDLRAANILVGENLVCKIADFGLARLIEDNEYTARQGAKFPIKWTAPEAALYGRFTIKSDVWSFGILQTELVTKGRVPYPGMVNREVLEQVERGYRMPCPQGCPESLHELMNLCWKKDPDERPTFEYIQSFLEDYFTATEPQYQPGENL

Compound | residual activity [1] [%] | residual activity [2] | residual activity [3] [%] | residual activity [4] [%] | residual activity [5] [%] | residual activity [6] [%] | residual activity [7] [%] | residual activity [8] [%] | residual activity [9] [%] | residual activity [10] [%] | residual activity [11] [%] | residual activity [12] [%] | residual activity [13] [%] | residual activity [14] [%] | residual activity [15] [%] | residual activity [16] [%] | residual activity [17] [%] | residual activity [18] [%]
Cc1cc2ncc(-c3ccccc3)nc2cc1C | 93 | 96% (inactive) | 92 | 109 | 106 | 96 | 100 | 97 | 83 | 86 | 70 | 83 | 99 | 93 | 100 | 70 | 83 | 
CO[C@@H]1[C@H](N(C)C(=O)c2ccccc2)C[C@H]2O[C@]1(C)n1c3ccccc3c3c4c(c5c6ccccc6n2c5c31)C(=O)NC4 | 60 | 91% (inactive) | 76 | 5 | 4 | 70 | 59 | 80 | 90 | 65 | 39 | 40 | 24 | 95 | 103 | 107 | 83 | 56
COc1cc2ncnc(Nc3ccc(NC(=O)c4ccccc4)cc3)c2cc1OC | 25 | 59% (inactive) | 23 | 96 | 30 |  | 84 | 86 | 93 |  | 59 | 83 | 95 | 88 | 92 | 97 | 75 | 97
Cc1ccc(NC2=CC(=O)c3sc(C)nc3C2=O)cc1 | 90 | 80% (inactive) | 95 | 118 | 105 | 113 | 82 | 84 | 87 | 101 | 107 |  | 87 | 96 | 99 | 100 | 86 | 95
Cc1cc(Nc2nc(-c3ccccc3)nc3ccccc23)n[nH]1 | 27 | 74% (inactive) | 31 | 6 | 1 | 114 | 13 |  | 62 | 23 | 2 | 14 | -2 | 109 |  | 128 |  | 46
O=c1cc(-c2cccc3c2Sc2ccccc2S3)oc(N2CCOCC2)c1 | 78 | 95% (inactive) | 87 | 109 | 91 | 113 | 99 | 96 | 55 | 99 | 102 | 89 | 92 | 98 | 74 | 89 | 60 | 104
COc1ccc(C(=O)Nc2sc3c(c2C(N)=O)CCCC3)cc1OC | 84 | 101% (inactive) | 94 | 106 | 90 | 103 | 106 | 87 | 94 | 85 | 87 | 76 | 104 | 101 | 104 | 95 | 88 | 76
O=C1Nc2ccc(Br)cc2/C1=C\c1cc2c([nH]1)CCCC2 | 84 | 118% (inactive) | 105 | 79 | 63 | 112 |  | 99 | 102 | 66 | 43 | 73 | 99 | 116 | 104 | 110 | 103 | 
Nc1n[nH]c2nnc(-c3c(-c4ccccc4)nn4ccccc34)cc12 | 90 | 83% (inactive) | 86 | 93 | 33 | 100 | 88 | 80 | 62 | 95 | 108 | 103 | 77 | 113 | 97 | 129 | 87 | 105
Nc1nc(Nc2ccc(S(N)(=O)=O)cc2)nn1C(=S)Nc1c(F)cccc1F |  | 77% (inactive) | 64 | 3 | 2 | 124 | 78 | 82 | 26 | 100 | 66 | 23 | 1 | 108 | 89 | 128 | 94 | 90
Cc1cncc2cccc(S(=O)(=O)N3CCCN(C(=O)CN)C[C@H]3C)c12 |  |  | 92 |  | 49 |  |  | 79 | 95 |  |  | 86 | 96 |  |  |  |  | 
